Read-out in assay [1]: Nuclear factor erythroid 2-related factor 2 (Homo sapiens) (UniProt Q16236)
Kind of assay: LTEA_HepaRG_NFE2L2: Life Technologies and Expression Analysis (LTEA) Assay for Nuclear factor erythroid 2-related factor 2 (NFE2L2) Transcription Factor using HepaRG (AID 2283527).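 On outcome: TaqMan qRT-PCR transcript level normalised to ACTB GAPDH and POLR2A housekeeping genes.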 The conditions noted are these: mRNA level, 48 h; actives raise or lower the signal. The method in brief: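 Differentiated human HepaRG cells in serum-free induction medium were exposed for 48 h to eight concentrations (top 100 uM, half-log dilutions, 0.5% DMSO), in duplicate. NFE2L2 mRNA was quantified by TaqMan qRT-PCR, normalized to ACTB, GAPDH and POLR2A, with bidirectional fitting versus DMSO.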

Read-out in assay [2]: succinate dehydrogenase complex iron sulfur subunit B (SDHB), SDHB (gene 6390)
Kind of assay: LTEA_HepaRG_SDHB: Life Technologies and Expression Analysis (LTEA) Assay for succinate dehydrogenase complex iron sulfur subunit B (SDHB) using HepaRG (AID 2283528). The conditions noted are these: mRNA level, 48 h; actives raise or lower the signal. Summed up: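 HepaRG cells (~100,000/well, plated 48 h) exposed in duplicate for 48 h in serum-free induction medium to 8-point half-log series from 100 uM in 0.5% DMSO; mRNA by qRT-PCR normalised to ACTB, GAPDH, POLR2A; bidirectional fit versus DMSO.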

Read-out in assay [3]: Signal transducer and activator of transcription 3 (Homo sapiens) (UniProt P40763)
Kind of assay: LTEA_HepaRG_STAT3: Life Technologies and Expression Analysis (LTEA) Assay for Signal transducer and activator of transcription (STAT3) using HepaRG (AID 2283529). The conditions noted are these: mRNA level, 48 h; actives raise or lower the signal. Summed up: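 Differentiated human HepaRG cells in serum-free induction medium were exposed in duplicate for 48 h to eight half-log concentrations up to 100 uM in 0.5% DMSO. STAT3 mRNA was quantified by TaqMan qRT-PCR, normalized to ACTB, GAPDH and POLR2A, and fitted bidirectionally against DMSO.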

Read-out in assay [4]: solute carrier (SLCO1B1), SLCO1B1 (gene 10599)
The assay is described as follows: LTEA_HepaRG_SLCO1B1: Life Technologies and Expression Analysis (LTEA) Assay for solute carrier (SLCO1B1) using HepaRG (AID 2283530). Conditions: mRNA level, 48 h; actives raise or lower the signal. Summed up:
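Gain or loss of SLCO1B1 mRNA is fitted against the 0.5% DMSO vehicle in human HepaRG liver cells treated 48 h at up to 100 uM in half-log steps. Expression comes from qRT-PCR normalized to endogenous controls.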

Read-out in assay [5]: sulfotransferase 2A1 (SULT2A1), SULT2A1 (gene 6822)
The assay is described as follows: LTEA_HepaRG_SULT2A1: Life Technologies and Expression Analysis (LTEA) Assay for sulfotransferase 2A1 (SULT2A1) using HepaRG (AID 2283531). Conditions: mRNA level, 48 h; actives raise or lower the signal. Summed up: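 Cells were plated and cultured 48 h, switched to serum-free induction medium, then dosed in duplicate for 48 h (8 concentrations, max 100 uM). RNA was isolated and SULT2A1 expression measured by qRT-PCR; gain or loss of signal fitted relative to DMSO.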

Read-out in assay [6]: Transforming Growth Factor (TGFA), TGFA (gene 7039)
The assay is described as follows: LTEA_HepaRG_TGFA: Life Technologies and Expression Analysis (LTEA) Assay for Transforming Growth Factor (TGFA) using HepaRG (AID 2283532). The conditions noted are these: mRNA level, 48 h; actives raise or lower the signal. The method in brief:
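Differentiated human HepaRG cells, plated 48 h then switched to serum-free induction medium, were exposed in duplicate for 48 h to 8-point half-log series from 100 uM in 0.5% DMSO. TGFA mRNA measured by qRT-PCR, normalized to ACTB/GAPDH/POLR2A, bidirectional fit versus DMSO.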

Read-out in assay [7]: Transforming Growth Factor (TGFB1), TGFB1 (gene 7040)
Kind of assay: LTEA_HepaRG_TGFB1: Life Technologies and Expression Analysis (LTEA) Assay for Transforming Growth Factor (TGFB1) Transporter using HepaRG (AID 2283533). The conditions noted are these: mRNA level, 48 h; actives raise or lower the signal. Summed up: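 Expression change of TGFB1 in human HepaRG cells is measured after a 48 h chemical exposure, up to 100 uM in 0.5% DMSO vehicle. Curves are fitted in both directions relative to the DMSO baseline.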

Read-out in a further assay: TIMP1, TIMP1 (gene 7076)
The assay is described as follows: LTEA_HepaRG_TIMP1: Life Technologies and Expression Analysis (LTEA) Assay for TIMP1 using HepaRG (AID 2283534). Conditions: mRNA level, 48 h; actives raise or lower the signal. Summed up:
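We dosed human liver HepaRG cultures for 48 hours with up to 100 uM test chemical and measured TIMP1 expression by qRT-PCR. Activity in either direction is fitted relative to the 0.5% DMSO vehicle.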

Read-out in assay [8]: Tumor necrosis factor receptor 1 (TNFRSF1A), TNFRSF1A (gene 7132)
Kind of assay: LTEA_HepaRG_TNFRSF1A: Life Technologies and Expression Analysis (LTEA) Assay for Tumor necrosis factor receptor 1 (TNFRSF1A) using HepaRG (AID 2283535). Conditions: mRNA level, 48 h; actives raise or lower the signal. The method in brief: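 Expression of TNFRSF1A in human HepaRG liver cells was measured by qRT-PCR 48 h after chemical dosing (maximum 100 uM). Bidirectional curve fitting used 0.5% DMSO as baseline.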

Read-out in assay [9]: Cellular tumor antigen p53 (Homo sapiens) (UniProt P04637)
Kind of assay: LTEA_HepaRG_TP53: Life Technologies and Expression Analysis (LTEA) Assay for Tumor Protein P53 (TP53) using HepaRG (AID 2283537). The conditions noted are these: mRNA level, 48 h; actives raise or lower the signal. The method in brief:
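Differentiated HepaRG cells in serum-free induction medium exposed 48 h in duplicate to 8 half-log concentrations, top 100 uM, 0.5% DMSO. TP53 mRNA by TaqMan qRT-PCR (Fluidigm), normalized to ACTB, GAPDH, POLR2A; fitted bidirectionally versus DMSO.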

Read-out in assay [10]: UDP glucuronosyltransferase (UGT1A1), UGT1A1 (gene 54658)
Kind of assay: LTEA_HepaRG_UGT1A1: Life Technologies and Expression Analysis (LTEA) Assay for UDP glucuronosyltransferase (UGT1A1) using HepaRG (AID 2283538). The conditions noted are these: mRNA level, 48 h; actives raise or lower the signal. The method in brief: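 HepaRG cells, 0.5% DMSO vehicle, 48 h exposure in serum-free induction medium to 8-point half-log series topping at 100 uM, in duplicate. UGT1A1 mRNA by Fluidigm qRT-PCR, normalized to ACTB/GAPDH/POLR2A; bidirectional fit versus DMSO.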

Read-out in assay [11]: UDP glucuronosyltransferase (UGT1A6), UGT1A6 (gene 54578)
Kind of assay: LTEA_HepaRG_UGT1A6: Life Technologies and Expression Analysis (LTEA) Assay for UDP glucuronosyltransferase (UGT1A6) using HepaRG (AID 2283539). Conditions: mRNA level, 48 h; actives raise or lower the signal. Summed up: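 Endpoint is UGT1A6 transcript induction or loss in a human liver cell line, quantified by TaqMan qRT-PCR 48 h after dosing. Concentrations ran from 100 uM downward in half-log steps in 0.5% DMSO; activity was fitted in both directions versus vehicle.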

Read-out in assay [12]: X-box binding protein 1 (XBP1), XBP1 (gene 7494)
The assay is described as follows: LTEA_HepaRG_XBP1: Life Technologies and Expression Analysis (LTEA) Assay for X-box binding protein 1 (XBP1) using HepaRG (AID 2283540). Conditions: mRNA level, 48 h; actives raise or lower the signal. The method in brief: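 Human HepaRG monolayers receive test chemical for 48 h across an eight-point half-log series starting at 100 uM. XBP1 mRNA gain or loss is scored against DMSO by qRT-PCR.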

Assay [13] in a line: LTEA_HepaRG_LDH_cytotoxicity: Cytotoxicity Assessment in the Life Technologies and Expression Analysis (LTEA) Assay (AID 2283563; active means hit-call score of the fitted dose curve at least 0.9, where 1 is the maximum;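 on AC50: LDH activity released into spent culture medium as a marker of cell death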). The method in brief:
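Human HepaRG hepatic cells are treated with test chemicals for 48 h at up to 100 uM in 0.5% DMSO. Cytotoxicity is scored from medium LDH against the vehicle control.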

The nature of assay [14]: TOX21_p53_BLA_p2_viability: Viability Assessment in the Tox21 HCT-116 p53 Agonism Beta-lactamase Assay, Phase 2 (AID 2283591; active means hit-call score of the fitted dose curve at least 0.9, where 1 is the maximum;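 further: compound exposure lasted 16 h at 37 °C; actives lower the ATP signal meaning cytotoxicity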). Summed up:
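HCT-116 p53-bla cells (4000/well) rested 5 h at 37C, then received compounds in DMSO (217-fold dilution) for 16 h at 37C, 5% CO2. After the CCF4 read, CellTiter-Glo was added; ATP luminescence was read after 30 min at room temperature.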

For assay [15], the target named is Cellular tumor antigen p53 (Homo sapiens) (UniProt P04637). The assay is described as follows: TOX21_p53_BLA_p2_ratio: Tox21 HCT-116 p53 Agonism Beta-lactamase Assay, Ratio, Phase 2 (AID 2283592; active means hit-call score of the fitted dose curve at least 0.9, where 1 is the maximum). Summed up: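 An inducible beta-lactamase reporter in HCT116 cells signals p53 pathway activation. After 16 h chemical exposure at 37C, cells load CCF4-AM substrate for 2 h at room temperature; activity is the cleaved/uncleaved emission ratio relative to DMSO.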

The nature of assay [16]: TOX21_p53_BLA_p3_viability: Viability Assessment in the Tox21 HCT-116 p53 Agonism Beta-lactamase Assay, Phase 3 (AID 2283593; active means hit-call score of the fitted dose curve at least 0.9, where 1 is the maximum;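 further: cells exposed to compound for 16 h before reading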). Summed up: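 HCT-116 cells (4000/well) rested 5 h at 37C, then got DMSO compounds by pin tool (217-fold dilution) for 16 h at 37C, 5% CO2. After the bla read, CellTiter-Glo was added and luminescence read at 30 min, room temperature.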
The target of assay [17] is Cellular tumor antigen p53 (Homo sapiens) (UniProt P04637). The assay is described as follows: TOX21_p53_BLA_p3_ratio: Tox21 HCT-116 p53 Agonism Beta-lactamase Assay, Ratio, Phase 3 (AID 2283596; active means hit-call score of the fitted dose curve at least 0.9, where 1 is the maximum). The method in brief: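 HCT116 p53-bla cells (4000/well) given compound in DMSO (217-fold dilution) after 5 h, incubated 16 h at 37C. CCF4-AM substrate 2 h at room temperature; 460/530 nm emission ratio, gain fitted against DMSO.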

Read-out in assay [18]: Thyroid Hormone Responsive (THRSP), THRSP (gene 7069)
The assay is described as follows: LTEA_HepaRG_THRSP: Life Technologies and Expression Analysis (LTEA) Assay for Thyroid Hormone Responsive (THRSP) using HepaRG (AID 2283536). Conditions: mRNA level, 48 h; actives raise or lower the signal. Summed up:
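Differentiated human HepaRG cells were exposed in duplicate for 48 h in serum-free induction medium to eight concentrations (top 100 uM, half-log steps, 0.5% DMSO). Expression was quantified by TaqMan qRT-PCR, normalized to ACTB, GAPDH and POLR2A, with bidirectional fitting against DMSO.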

Records with an inconclusive call do not appear. Active and inactive are the calls of the source. How the source made its calls, unless noted: active means hit-call score of the fitted dose curve at least 0.9, where 1 is the maximum; inactive means score below 0.9.

Sequence of Signal transducer and activator of transcription 3 (Homo sapiens) (P40763 whole entry, looked up): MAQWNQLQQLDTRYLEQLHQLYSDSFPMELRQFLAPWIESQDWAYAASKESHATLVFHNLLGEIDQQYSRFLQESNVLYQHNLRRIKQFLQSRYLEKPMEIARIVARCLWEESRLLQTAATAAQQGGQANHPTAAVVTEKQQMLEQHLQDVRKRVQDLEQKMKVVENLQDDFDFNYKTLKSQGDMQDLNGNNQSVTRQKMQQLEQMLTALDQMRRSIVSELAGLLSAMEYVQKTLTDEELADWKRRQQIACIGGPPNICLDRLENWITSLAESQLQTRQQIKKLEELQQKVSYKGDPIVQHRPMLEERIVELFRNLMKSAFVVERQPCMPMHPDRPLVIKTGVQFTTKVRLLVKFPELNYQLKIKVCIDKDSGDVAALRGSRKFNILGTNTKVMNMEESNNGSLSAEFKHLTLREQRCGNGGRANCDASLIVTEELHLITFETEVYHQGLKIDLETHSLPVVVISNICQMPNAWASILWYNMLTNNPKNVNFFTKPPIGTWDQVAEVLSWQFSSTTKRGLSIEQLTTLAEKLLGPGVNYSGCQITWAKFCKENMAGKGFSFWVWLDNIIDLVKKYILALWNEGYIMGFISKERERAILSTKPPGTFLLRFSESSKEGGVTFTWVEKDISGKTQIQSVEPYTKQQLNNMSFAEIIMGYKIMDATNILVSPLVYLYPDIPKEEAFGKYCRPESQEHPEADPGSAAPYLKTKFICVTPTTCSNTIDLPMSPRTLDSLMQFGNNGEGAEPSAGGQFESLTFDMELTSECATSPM
Sequence of Nuclear factor erythroid 2-related factor 2 (Homo sapiens) (Q16236 whole entry, looked up): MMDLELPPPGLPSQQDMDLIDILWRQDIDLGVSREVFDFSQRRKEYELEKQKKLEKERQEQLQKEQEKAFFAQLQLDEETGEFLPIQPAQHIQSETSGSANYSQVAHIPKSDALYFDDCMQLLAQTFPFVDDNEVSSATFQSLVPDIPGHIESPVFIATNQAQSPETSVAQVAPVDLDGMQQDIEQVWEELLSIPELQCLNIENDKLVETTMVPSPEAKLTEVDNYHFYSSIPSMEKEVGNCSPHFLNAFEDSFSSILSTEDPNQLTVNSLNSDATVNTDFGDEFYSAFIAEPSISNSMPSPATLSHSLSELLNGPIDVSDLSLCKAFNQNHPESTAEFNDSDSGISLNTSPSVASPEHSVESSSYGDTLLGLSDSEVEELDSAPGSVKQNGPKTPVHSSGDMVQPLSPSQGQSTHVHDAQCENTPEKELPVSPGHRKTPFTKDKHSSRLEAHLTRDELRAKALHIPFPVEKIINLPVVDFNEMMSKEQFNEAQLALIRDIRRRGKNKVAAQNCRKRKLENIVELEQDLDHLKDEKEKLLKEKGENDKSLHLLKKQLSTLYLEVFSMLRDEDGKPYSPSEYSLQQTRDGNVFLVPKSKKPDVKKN
Sequence of Cellular tumor antigen p53 (Homo sapiens) (P04637 whole entry, looked up): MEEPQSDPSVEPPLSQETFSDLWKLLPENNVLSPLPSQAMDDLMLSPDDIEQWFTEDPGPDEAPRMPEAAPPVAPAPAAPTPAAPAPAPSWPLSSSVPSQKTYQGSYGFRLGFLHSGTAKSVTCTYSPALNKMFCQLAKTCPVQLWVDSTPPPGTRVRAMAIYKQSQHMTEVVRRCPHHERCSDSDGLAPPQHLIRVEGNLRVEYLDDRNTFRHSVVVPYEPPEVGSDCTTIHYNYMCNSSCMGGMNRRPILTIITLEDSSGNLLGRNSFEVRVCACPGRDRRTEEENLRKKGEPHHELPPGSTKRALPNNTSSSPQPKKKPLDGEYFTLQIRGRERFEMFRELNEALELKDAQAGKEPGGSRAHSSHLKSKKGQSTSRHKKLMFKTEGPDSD

Consider `COC(=O)[C@H]1[C@H]2C[C@@H]3c4[nH]c5cc(OC)ccc5c4CCN3C[C@H]2C[C@@H](OC(=O)c2cc(OC)c(OC)c(OC)c2)[C@@H]1OC`, for which the AC50 in assay [1] was 42.2 µM (active); in [4], 59 µM (active); in assay [5], 62.8 µM (active); in [10], 66.1 µM (active); in assay [11] it was 55.3 µM (active); in [12], 42.2 µM (active). Moreover, the AC50 in [13] was 30.3 µM (active). In addition, the outcome in assay [2] is “inactive”; in assay [3], “inactive”; in [6] it was “inactive”; in [7], “inactive”; with TIMP1, TIMP1 (gene 7076) it was “inactive”; in assay [8], “inactive”. In addition, the call in assay [9], in assay [14], in [15], in [16] and in [17] was inactive.
Regarding `COc1ccc(C(=O)Nc2nc3ccccc3c(NCc3ccccc3)c2C#N)cc1`, the AC50 was 20.9 µM (active) in assay [1]; 16.3 µM (active) in [4]; 7.58 µM (active) in assay [7]; 13.6 µM (active) in [18]; 3.8 µM (active) in assay [10]; 13.2 µM (active) in assay [12]. Also, in assay [15], the AC50 was 60.1 µM (active). Further, the outcome in assay [2] is “inactive”; in [3], “inactive”; in assay [6] it was “inactive”; in the assay with TIMP1, TIMP1 (gene 7076), “inactive”; in assay [8], “inactive”; in [9], “inactive”. In addition, the molecule was called inactive in [11], in assay [13] and in assay [17].
Consider `CCCCc1nc2cccnc2n1Cc1ccc(-c2ccccc2-c2nnn[nH]2)cc1`, for which the outcome in [1], in [2], in assay [3], in assay [4], in assay [5] and in assay [6] was inactive. The outcome in [7] was “inactive”; with TIMP1, TIMP1 (gene 7076), “inactive”; in assay [8] it was “inactive”; in assay [9], “inactive”; in assay [11] it was “inactive”; in [12], “inactive”. Also, the molecule was classed as inactive in [13], in assay [14], in assay [15] and in assay [17]. For the same molecule, the AC50 in [18] was 35.5 µM (active); in [10], 18.8 µM (active).
Consider `CC(C)c1cccc(C(C)C)c1`, for which the call in [1], in [2], in [3], in assay [4], in assay [5] and in assay [6] was inactive. Further, the outcome is “inactive” in assay [7]; “inactive” with TIMP1, TIMP1 (gene 7076); “inactive” in assay [8]; “inactive” in assay [10]; “inactive” in [11]; “inactive” in assay [12]. For the same molecule, the molecule was classed as inactive in assay [13].

What is called AC50 is the concentration giving half of the maximal activity seen.

For the origin of these results see PubChem BioAssay (EPA / NIEHS).
